# TIM10 inh: TIM10 yeast growth inhibition; inhibition, % at 10 µM; hit rate 1.4% among 330,000; S. cerevisiae TIM10 strain growth, BacTiter-Glo luminescence, 24 h;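 active = inhibition of 40% or more at the single tested concentration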;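 also: wild-type TIM10 isogenic control strain grown at permissive 25 °C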
# tim23-1 inh: inhibits growth of tim23-1 mutant yeast. S. cerevisiae tim23-1 growth, BacTiter-Glo luminescence, 24 h. inhibition, % at 20 µM. hit rate 1.3% among 330,000. AID 463212;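 active = growth inhibition of the mutant yeast at or above 50%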;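 also: temperature-sensitive mutant grown at 25 °C; plate controls were DMSO-treated mutant yeast for no effect and medium wells lacking yeast for full effect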
# PfHsp90 set2: reduces growth (ATP signal) of yeast expressing P. falciparum Hsp90 | S. cerevisiae expressing PfHsp90, BacTiter-Glo ATP, 48 h; yeast lacking PDR1 and PDR3 efflux regulators | AID 504621 | inhibition, % at 9.4 µM | hit rate 0.32% among 310,000;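 active = every replicate shows inhibition above about 80%, whatever the replicate mean, limit read from the data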;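 also: 0% = DMSO neutral controls and 100% = 20 µM radicicol positive controls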
# SKKanGAS inh: inhibitors of SKKanGAS S. pyogenes growth in kanamycin (SK-promoter or general growth effect); BacTiter-Glo, 6 h; inhibition, % at 7.5 µM; hit rate 1.3% among 300,000; AID 1662;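 active = mean replicate score, as percent of positive control median, at least 50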;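 also: strain carries kanamycin resistance gene driven by streptokinase promoter and grows in 40 µg/ml kanamycin; loss of luminescence reflects streptokinase promoter inhibition or plain growth inhibition; 0% = median of DMSO wells and 100% = positive control at its reference dose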
# tim10-1 inh: inhibits growth of tim10-1 mutant yeast; S. cerevisiae tim10-1 ts strain growth, BacTiter-Glo, 24 h; inhibition, % at 20 µM; hit rate 2.2% among 330,000; AID 463190;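 active = inhibition of at least 40%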;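 also: mutant grown at 25 °C; 0% = DMSO wells with yeast and 100% = wells holding no yeast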
# NLRP3 yeast inh: NALP3 inhibition in yeast; Yeast reconstituted NLRP3/ASC/caspase-1, beta-gal luminescence, 24 h; inhibition, % at 10 µM; hit rate 0.39% among 330,000; AID 2825;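 active = inhibition of 50% or more; inactive = inhibition below 50%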;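 also: plate controls were induced DMSO wells for no effect and uninduced yeast grown without galactose for full effect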
# tim10-1 confirm: tim10-1 yeast growth inhibition, confirmed; shares compounds with tim10-1 inh; S. cerevisiae tim10-1 ts strain growth, BacTiter-Glo, 24 h; inhibition, % at 20 µM; hit rate 56% among 7,400; AID 463213;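 active = inhibition of yeast growth at or above a set limit in either of two repeat tests at 20 µM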;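 also: tim10-1 mutant grown at permissive 25 °C to find synthetic lethal compounds; 0% = DMSO yeast wells and 100% = medium wells without yeast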
# TIM10 conf: TIM10 yeast growth inhibition, confirmed; shares compounds with TIM10 inh; inhibition, % at 10 µM; hit rate 63% among 4,600; S. cerevisiae tim10 strain growth, BacTiter-Glo luminescence, 24 h;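 active = inhibition of yeast growth at or above a set limit in either of two replicates at 10 µM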;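 also: this counterscreen used the strain with wild-type TIM10; 0% = yeast with DMSO and 100% = medium wells lacking yeast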
# tim23-1 confirm: confirmation of tim23-1 mutant yeast growth inhibitors; S. cerevisiae tim23-1 growth, BacTiter-Glo luminescence, 24 h; hit rate 83% among 4,400; AID 463218; inhibition, % at 20 µM; shares compounds with tim23-1 inh;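 active = inhibition above about 39% in either of two replicate wells at 20 µM, limit read from the data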;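 also: temperature-sensitive tim23-1 mutant grown at 25 °C; 0% = DMSO wells with yeast and 100% = medium wells without yeast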
# * marks the source's active call; other numbers are inactive results; · = no result given. Compounds with a hit are over-represented: about 4.5% of the library has one in this group of screens.
SMILES,TIM10 inh,tim23-1 inh,PfHsp90 set2,SKKanGAS inh,tim10-1 inh,NLRP3 yeast inh,tim10-1 confirm,TIM10 conf,tim23-1 confirm
O=C(Oc1ccc(=O)n(-c2ccccc2)n1)c1ccc(F)cc1,21,12,14,17,10,10,·,·,·
Fc1c(F)c(F)c(N/N=C/c2c[nH]c3ccccc23)c(F)c1F,61*,80*,-24,33,59*,11,55*,-2,43*
Fc1ccc(CNC(=S)Nc2ccc(Cl)cc2)cc1,22,7,25,27,11,34,·,·,·
COc1ccc(OCC(=O)Nc2ccc(N3CCOCC3)c(Cl)c2)cc1,11,26,-9,6,17,13,·,·,·
Cc1ccc(NC(=O)c2cc(NC(=O)c3ccco3)ccc2N2CCOCC2)cc1,33,46,21,2,26,14,·,·,·
COc1ccc(-c2c([C@H]3[C@@H]4C=CCC[C@@]4(C)C(=O)N3Cc3ccccc3)ccc3ccccc23)cc1OC,19,35,40,31,29,-1,·,·,·
CN(C)c1ccc(/C=N\NC(=S)SCN2C(=O)C3CCC(C)(C2=O)C3(C)C)cc1 (configuration not stated),53*,53*,-21,·,61*,9,52*,-20,47*
N#C/C(=C\c1ccc(Sc2ccc(Cl)cc2)o1)c1nc2ccccc2[nH]1,·,·,16,·,·,·,·,·,·
O=C(Nc1ccc(Cl)cc1)ON=C1CCCC1,82*,64*,-1,2,43*,14,28,-21,41*
OC(CN1CCN(c2ccccn2)CC1)Cn1c2ccc(Cl)cc2c2cc(Cl)ccc21 (configuration not stated),-28,55*,-1,43,47*,31,21,·,-39
N/C(Cc1ccc([N+](=O)[O-])cc1)=N\OC(=O)c1ccc2ccccc2c1,90*,81*,15,-11,54*,28,47*,89*,92*
Cc1cc2c(cc(C(=O)OCC(=O)NC3CCCCC3)n2C)o1,·,·,9,·,·,·,·,·,·
COc1ccc(-c2n[nH]c(=S)n2-c2ccc(C)cc2C)cc1,31,43,6,-3,39,22,·,·,·
CN(Cc1c(F)cccc1Cl)C(=O)c1ccc(NC(=O)CC2SC(N3CCCCC3)=NC2=O)cc1 (configuration not stated),10,-8,0,·,-7,18,·,·,·
N#C/C(N=Nc1ccccc1O)=N\Nc1ccccc1O,13,82*,20,36,65*,28,60*,·,66*
O=C(NO)c1ccc(C(=O)N(C2CCCCC2)C2CCCCC2)cc1,51*,64*,·,8,53*,6,41*,39*,71*
S=C(NCC1CCCO1)N1CCN(c2nc(-c3ccc(Cl)cc3)cs2)CC1 (configuration not stated),40*,50*,-46,9,51*,19,39*,43*,52*
Cc1cccn2c(=O)c(C=O)c(N3CCCCCC3)nc12,22,58*,-1,-2,46*,3,43*,·,46*
O=S(=O)(NC1CCCCC1Nc1ccc(Cl)cc1)c1ccccc1 (configuration not stated),27,31,7,15,31,10,·,·,·
O=C(NCCCN1CCOCC1)C1CCN(S(=O)(=O)c2ccccc2)CC1,-8,5,·,-4,1,14,·,·,·
Cc1ccc(C(=O)O/N=C2\CC3CCC2(C)C3(C)C)cc1 (configuration not stated),76*,66*,-26,19,67*,17,67*,75*,68*
CC(C)Cc1ccc(-c2cc(=O)[nH][nH]2)cc1,7,53*,0,15,59*,2,28,·,44*
COc1ccc(N=Nc2c(C)[nH]c3ccccc23)cc1,38,89*,-6,-14,43*,20,40*,·,78*
COCCN(C(=O)COC(=O)c1cccs1)c1c(N)n(Cc2ccccc2)c(=O)[nH]c1=O,-1,3,24,13,-15,17,·,·,·
COc1ccc2cc(/C=C/C(=O)c3ccco3)c(Cl)nc2c1,46*,52*,·,0,45*,20,38*,16,48*
SMILES,TIM10 inh,tim23-1 inh,PfHsp90 set2,SKKanGAS inh,tim10-1 inh,NLRP3 yeast inh,tim10-1 confirm,TIM10 conf,tim23-1 confirm
O=C(c1ccc([N+](=O)[O-])o1)N1CCc2ccccc21,67*,77*,-13,23,65*,24,77*,79*,86*
Cc1ccc(CNS(=O)(=O)c2c(C)[nH]c(C)c2C(=O)N2CCCCC2)o1,-6,0,-8,-3,21,11,·,·,·
CCN(CC)c1ccc(NC(=O)c2ccc3c(c2)OCO3)cc1,8,20,9,-3,6,20,·,·,·
C/C(N)=C(/C#N)C(=O)CSc1nc2cc(Cl)ccc2s1,44*,54*,·,-1,50*,27,46*,37*,56*
Fc1ccccc1-n1cc(-c2ccccc2)[nH]c1=S,38,31,-5,-2,33,7,·,·,·
CCN1c2ccccc2NC2C1C(C(C)=O)C(=O)N2c1ccc(Cl)cc1 (configuration not stated),52*,69*,-5,15,62*,26,53*,39*,50*
Cc1cccc2cc(C(c3nnnn3C(C)(C)C)N(Cc3ccco3)CC3CCCO3)c(=O)[nH]c12 (configuration not stated),31,30,·,7,22,2,·,·,·
Oc1ccccc1C1Nc2cccc3cccc(c23)N1,46*,77*,-43,21,52*,32,52*,44*,74*
Oc1ccc(Br)cc1/C=N/n1c(-c2ccccc2)n[nH]c1=S,22,57*,-10,3,46*,10,41*,·,59*
Cc1ccc2c(c1)N(CC(=O)NCCCN1CCN(C)CC1)C(=O)CO2,-5,-3,6,1,-3,3,·,·,·
CC(NC(=O)c1ccccc1F)c1nnc(SCC(=O)NC2=NCCS2)n1C (configuration not stated),-1,16,-16,-1,1,-4,·,·,·
CCCCn1c(N)c(N(CC)C(=O)c2ccccc2F)c(=O)[nH]c1=O,-20,1,-21,-4,4,14,·,·,·
CCOC(=O)c1c(N)sc2c(O)c(Br)ccc12,53*,52*,-38,-3,50*,-15,50*,47*,-24
O=C1Nc2ccccc2/C1=C\C(=O)c1ccccc1,82*,88*,1,-2,52*,28,52*,93*,-43
Nc1nc(NCCO)nc(N2CCCCCC2)c1[N+](=O)[O-],15,-2,1,0,-6,5,·,·,·

# Screening data as filed in PubChem BioAssay.
